# Compound activity (PubChem BioAssay)
# In the library only some 6.2% were active in any assay of this set; here they are far more common.
# FMDV inh = foot and mouth disease virus antiviral activity; FMDV antiviral cell-based qHTS; Potency, µM (top dose mostly 57.9 µM), for inactives: at the highest dose activity change, negative = inhibition, actives largely listed as inhibitors; hit rate 1.2% among 410,000; AID 1159524; calls by dose curve; tested in HEK293T cells; also: read-out not given here; potency is read from the fitted curve at half-maximal effect; nearly all actives have a fitted effect of over 45% in size
# LASV entry inh = Lassa virus entry inhibition | Lassa virus pseudotype entry inhibition, cell reporter | Potency, µM (titrated, usually from 37.9 µM), for inactives: at the top dose activity change, negative = inhibition, usual class: inhibitors | hit rate 1.2% among 300,000; calls by dose curve; tested in HEK293 cells; also: potency is read from the fitted curve at half-maximal effect; nearly all actives have a fitted effect of over 50% in size
# MARV entry inh = blocks Marburg virus binding to or entry into cells | Potency, µM (highest dose often 37.8 µM), without a hit: at the highest dose activity change, negative = inhibition, actives largely listed as inhibitors | AID 540276 | hit rate 1.8% among 300,000 | Marburg virus pseudotyped entry inhibition, cell reporter; calls by dose curve; tested in HEK293 cells; also: potency is read from the fitted curve at half-maximal effect
# HCMV inh = blocks human cytomegalovirus replication | HFF cells, HCMV-luciferase reporter, 72 h; stronger effect = lower value | activity change, negative = inhibition, % at 57.5 µM | hit rate 4.5% among 410,000; in the data active = activity change below about -60%; inconclusive = no clear call, values can overlap the other calls; inactive = above about -39%
#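 Two compound doses tested in HFFs infected with HCMV-luciferase, MOI 1 PFU/cell, 72 h at 37C. Lysate luminescence read with OneGlo; data normalized against buffer-only and 10uM Salinomycin inhibitor controls.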
# Active calls of the source: *; u = inconclusive; x = no result given; ! = not confirmed by another sample; [ ] = another dose, or the depositor's remark. % is scaled to controls: 0 for no effect and ±100 for the full control effect.
SMILES,FMDV inh,LASV entry inh,MARV entry inh,HCMV inh
Nc1ncnc2c1ncn2[C@@H]1O[C@H](CNC(=O)OC[C@@H](N)Cc2ccccc2)[C@@H](O)[C@H]1O,-4%,x,x,-5
Cc1ccc(NC(=O)C23CCC(C)(C(=O)[C@H]2Br)C3(C)C)cc1 (stereo partly specified),-21%,x,x,-62*
CC(C)(C)OC(=O)N(CCc1ccccc1)Cc1ccc(OCc2cccc(NC(=O)C3CC3)c2)cc1,22µM*,x,x,u
CCOc1ccc(CCNC(=O)CN2CCN(Cc3ccc(Cl)cc3)C2=O)cc1OCC,-28%,1%[46.1 µM],5µM*,-12
CCOc1ccc2c(c1)C(=O)C(=O)N2CC1COc2ccccc2O1 (stereo unspecified),u,x,x,-65*
COc1ccc(C(=O)N2CCC[C@@]3(CCN(c4ccccn4)C3)C2)cc1,-6%,x,x,x
COc1ccc(C(=O)NCCc2csc(-c3ccc(Cl)cc3)n2)cc1,-1%,2%[46.1 µM],x,u
COc1ccc(/C=C/C(=O)c2c(O)ccc3c(C)cc(=O)oc23)cc1,-25%,x,x,-78*
C[C@@H]1CC[C@H]2C(=O)N(Cc3ccc(Cl)cc3)C[C@H](O)CN2[C@@H]1c1ccc(Br)cc1,x,x,29%[14.2 µM],x
CCOC(=O)C(=Cc1cc(=O)c(OC)co1)C(=O)OCC,8.9µM*,u,u,-84*
COC(=O)CC=C[C@@H](C)[C@@H](C=NOC[C@@H](O)COCc1ccco1)NS(=O)(=O)c1ccc(C)cc1,x,x,21%[14.2 µM],x
O=C(c1ccco1)N1CCC2(CCCN(C(c3ccccc3)c3ccccc3)C2)CC1,-27%,x,x,x
CN(C)c1ccc(/C=N/n2c(C3CCCCC3)n[nH]c2=S)cc1,-15%,u,2.2µM*,-11
Cc1c(Cl)cccc1NC(=O)Cn1cc(C(=O)C2CCCCC2)c2ccccc21,u,u,u,-70*
CC(C)C(NC(=O)C(C(C)C)N(C)C)C(=O)N(C)C(C(=O)N1CCCC1C(=O)N1CCCC1C(=O)NCc1ccccc1)C(C)C (stereo unspecified),-13%,u,u,-86*
O=C(CN1CCN(c2cccc(C(F)(F)F)c2)CC1)NCc1ccccc1,-25%,8.9µM*,3%,6
Cc1ccc(Cn2nc(C)c(C(=O)NCC(c3cccs3)N3CCOCC3)c2Cl)cc1 (stereo unspecified),u,13µM*,-13%,u
Cc1c(C(=O)NCC(C)C)sc2ncnc(NCC3CCCO3)c12 (stereo unspecified),0%,x,x,x
CCCCOc1nc2ccccc2nc1[C@H](C#N)C(=O)NC1CCCCC1,x,x,16%,x
OC[C@H]1O[C@@H](n2cnc3c(NCc4ccco4)ncnc32)[C@H](O)[C@@H]1O,-24%,x,x,-39
c1coc(-c2ccccc2CN2CCOc3ccc(CN4CCOCC4)cc3C2)c1,0%,x,x,x
CCOc1ccc(Cl)cc1/C=C1/C(=O)ON=C1C,40µM*,11%[46.1 µM],14%[46.1 µM],78
Cc1ccc(-n2c(C)nc3c(cnn3-c3ccc(C)c(C)c3)c2=O)cc1C,-12%,x,x,-67*
Cc1cc(C)c(C#N)c(SCc2ccccc2[N+](=O)[O-])n1,0%,0%,-7%,-97*
CCOc1ccccc1/C=N/NC(=O)c1c(C)nc2ccc(Br)cn12,u,x,x,7
SMILES,FMDV inh,LASV entry inh,MARV entry inh,HCMV inh
Cc1cccc(CNc2nc3cnc(-c4ccc(F)cc4)cc3n2C)c1,x,x,x,-3
COc1cc(Nc2ccccn2)cc(C(=O)Nc2cccc(C(F)(F)F)c2)c1,u,x,x,-69*!
Cc1c(NC(=O)C(C)(C)Oc2ccc(Cl)cc2)cccc1-c1nc2ncccc2o1,u,u,u,-27
CCC(CC)C(=O)Nc1nnc(SCc2cc(=O)n3cccc(C)c3n2)s1,-26%,-12%[46.1 µM],x,49
COc1cccc(N2CCN(c3ccc(S(=O)(=O)N4CCN(C)CC4)cc3[N+](=O)[O-])CC2)c1,u,u,u,-38
CCOC(=O)[C@@H]1[C@H]2COc3cc(OC)ccc3[C@H]2N2C(=O)N(c3ccc(C)cc3)C(=O)[C@@]12C,-23%,x,x,-75*
CC1(C)Oc2ccc3ccc(=O)oc3c2/C(=C/Nc2cccc(O)c2)C1=O,-27%,u,u,-35
C/C(CC(=O)Nc1ccc(Cl)c(C(F)(F)F)c1)=N\NC(=O)c1ccccc1O,u,u,18µM*,-80*
CCCOC(=O)c1ccc(Oc2c(-c3ccc(OCC)cc3O)n[nH]c2C)cc1,x,u,u,-98*
Cc1cc(C)c(S(C)(=O)=O)c(S(=O)(=O)c2ccc(Cl)cc2)n1,-10%,-1%,-11%,-98*
COc1ccc(OC)c(NC(=O)Cn2nc3c(cc2=O)CCCC3)c1,0%,10%[46.1 µM],u,6
O=C(c1ccc2c(c1)N(Cc1cccc(Cl)c1)C(=O)c1ccccc1S2(=O)=O)N1CCCCC1,-5%,u,x,-73*
CCOc1ccc(S(=O)(=O)/N=C(/Nc2ccc(S(N)(=O)=O)cc2)c2ccccc2)cc1,20%,x,x,-103*
Cc1ccc(-n2ncc3c(Nc4cccc(Cl)c4)ncnc32)c(C)c1,-2%,-19%[46.1 µM],x,-21
CC1=C/C(=N\OS(=O)(=O)c2ccccc2)C(C)=CC1=O,4.5µM*,u,u,-100*
Cc1nn(-c2ccccc2)c(C)c1/C=N/NC(=O)CSc1nnc(-c2ccccc2)n1-c1ccc(Cl)cc1,-22%,u,u,-16
O=C(COc1ccc(Br)cc1CO)Nc1ccc(F)cc1,-5%,9%,1%,-2
CCC(C(=O)Nc1sc(C(N)=O)c(C)c1C(=O)OC)c1ccccc1 (stereo unspecified),-22%,x,13µM*,12
Cc1cccc(NC(=O)C2CCC(CNS(=O)(=O)c3ccc4c(c3)CCCC(=O)N4)CC2)c1C (stereo unspecified),-21%,-3%[46.1 µM],x,-32
NC(=O)c1ccsc1NC(=O)CN1C(=O)NC2(CCCCC2)C1=O,-16%,x,x,-105*
COc1ccc2[nH]c3c(C)c4ccncc4c(C)c3c2c1,u,x,x,-77*
C=CCn1c(C)cc(C(=O)CSc2nc3ccccc3c(=O)[nH]2)c1C,u,u,u,-37
CC1(C)N=C(N)N=C(N)N1c1cccc(C#N)c1,-13%,2.5µM*,u,-77*
COc1cc2c(cc1OC)C(COc1cccc(C(F)(F)F)c1)N(C(=O)c1ccc(S(=O)(=O)N3CCCC3)cc1)CC2 (stereo unspecified),-26%,u,x,-7
CCc1ccc(-c2cn(-c3nc(C)cc(C)n3)c(=N)o2)cc1,-23%,16µM*,u,-101*
SMILES,FMDV inh,LASV entry inh,MARV entry inh,HCMV inh
Cc1occc1-c1nnc(SC(C)C(=O)Nc2ccccc2F)o1 (stereo unspecified),24%,11µM*,u,48
Oc1ccccc1C=NNC(=S)NC1CC2C=CC1C2 (stereo unspecified),58%,x,x,-71*
NCCCn1c(C(=O)c2cc(Cl)c(N)c(Cl)c2)c2ccc(C(F)(F)F)cc2[n+]1[O-],-22%,x,x,29
CCCOc1ccc(-c2nnn(CC(=O)N3CCCC(C)C3)n2)cc1 (stereo unspecified),-11%,x,x,-40
CC(C)CNC(=O)c1ccc(COc2ccc(Cl)cc2Cl)o1,0%,11µM*,-17%,-14
CCOC(=O)c1ccc(NS(=O)(=O)c2cc3c4c(c2)CCN4C(=O)CC3)cc1,21%,u,-7%,-81*
CC1CCCCN1S(=O)(=O)c1ccc(C(=O)Nc2sc3c(c2C(N)=O)CC(C)(C)NC3(C)C)cc1 (stereo unspecified),-10%,2%[46.1 µM],x,u
